# DRD3 agonist = qHTS of D3 Dopamine Receptor Agonist: qHTS | D3R DiscoveRx beta-arrestin cells, luminescence, 90 min | max activation, % | D(3) dopamine receptor (Homo sapiens), P35462 | hit rate 0.58% among 410,000; in the data active = max activation above about 30%; also: 0% is about no effect
# Target sequence (P35462 whole entry, looked up): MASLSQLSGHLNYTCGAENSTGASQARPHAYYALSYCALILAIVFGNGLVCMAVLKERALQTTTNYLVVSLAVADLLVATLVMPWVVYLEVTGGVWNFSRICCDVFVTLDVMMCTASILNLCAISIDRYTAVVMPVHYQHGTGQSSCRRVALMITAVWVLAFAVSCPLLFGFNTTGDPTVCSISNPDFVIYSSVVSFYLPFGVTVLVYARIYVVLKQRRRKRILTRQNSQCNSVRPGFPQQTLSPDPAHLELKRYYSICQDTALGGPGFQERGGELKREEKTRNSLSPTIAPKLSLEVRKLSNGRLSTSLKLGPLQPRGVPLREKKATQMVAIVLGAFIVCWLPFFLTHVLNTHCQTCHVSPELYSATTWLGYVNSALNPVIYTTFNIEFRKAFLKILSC
#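 Cells at 1500/well, incubated overnight, then treated with pinned compounds (dopamine as control) for 90 min at 37 degrees C. DiscoveRx reagent added for 30 - 60 minutes at room temperature; luminescence read.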
# ATXN2 expr inh = Primary qHTS for Inhibitors of ATXN expression; HEK-293 ATXN2-luciferase reporter, luminescence, 24 h; Potency, µM (top dose mostly 57 µM), for inactives: at the top dose activity change, negative = inhibition, hits mostly inhibitors; hit rate 0.72% among 360,000; AID 1745845, 2022; also: potency is read from the fitted curve at half-maximal effect; % is scaled to controls: 0 for no effect and ±100 for the full control effect; nearly all actives have a fitted effect of over 55% in size
#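 ATXN2-luciferase reporter cells (luciferase flanked by upstream and downstream ATXN2 gene portions) were treated 24 h at 37 °C with compounds at up to 57 uM. SteadyGlo luminescence gave expression; GF-AFC fluorescence gave viability.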
# TGFb SMAD3 inh = qHTS for Inhibitors of TGF-b. AID 588855, 2011. HepG2 CAGA-GFP TGF-b/SMAD3 reporter, GFP fluorescence, 18 h; TGF-beta stimulated, 500 pg/mL final. hit rate 1.2% among 410,000. Potency, µM (titrated, usually from 46.1 µM), for inactives: at the highest dose activity, negative = inhibition, hits mostly inhibitors; also: potency is read from the fitted curve at half-maximal effect; % is scaled to controls: 0 for no effect and ±100 for the full control effect; nearly all actives have a fitted effect of over 65% in size
#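 Cell-based qHTS in HEPG2 carrying a CAGA-GFP Smad reporter; compounds added before 500 pg/mL final TGF-beta, 18 h incubation at 37 degrees C, GFP fluorescence quantified per cell by imaging cytometry.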
# HepG2 tox = qHTS for Inhibitors of TGF-b: Cytotox Counterscreen; HepG2 CAGA-GFP viability, ATP luminescence, 18 h; Potency, µM (titrated, usually from 46.1 µM), for inactives: at the highest dose activity change, negative = cytotoxicity, most hits filed as cytotoxic; hit rate 0.76% among 410,000; AID 588856, 2011; also: potency is read from the fitted curve at half-maximal effect
#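 HepG2 CAGA-GFP cells (1000/well, DMEM with 1% FBS) received compound, then TGF-beta at 500 pg/mL final, and were incubated 18 hours at 37 degrees C. Viability was read by CellTiter-Glo luminescence. Media-only wells were set as complete cell-killing and DMSO as no toxicity.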
# S2 tox = Viability Counterscreen for Primary qHTS for Inhibitors of ATXN expression | S2 cells (HEK-293 line with an ATXN2-luciferase reporter) viability, CellTiter-Fluor protease fluorescence, 24 h | Potency, µM (doses to about 56.7 µM), actives largely listed as cytotoxic | hit rate 0.49% among 400,000; also: potency is read from the fitted curve at half-maximal effect; nearly all actives have a fitted effect of over 40% in size
# D3 antag = qHTS of D3 Dopamine Receptor Antagonist: qHTS | D(3) dopamine receptor (Homo sapiens), P35462 | D3R cells, DiscoveRx beta-arrestin luminescence, antagonist mode; active compounds read low | max response, negative = inhibition, % | hit rate 2.5% among 360,000; in the data active = max response below about -50%; inconclusive = no clear call, values can overlap the other calls; also: % is scaled to controls: 0 for no effect and ±100 for the full control effect
#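 Cells plated overnight at 1500 cells/well, then exposed to library compounds with dopamine controls for 90 minutes at 37 degrees C. DiscoveRx reagent added for 30–60 minutes at room temperature; luminescence read, quantitative HTS format.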
# Numbers without * were called inactive; i = inactive; ? = inconclusive; / = no result given. Most compounds without a hit are left out; they make up all but 4.7% or so of the library. Unless noted, calls follow the shape of the dose curve; as a rule, active = well fitted curve in the direction sought with a large enough effect; inconclusive = small, poorly fitted or top-dose-only effect, or another doubt; inactive = no such curve, though single readings can be large; an effect the other way counts as inactive or inconclusive.
SMILES,DRD3 agonist,ATXN2 expr inh,TGFb SMAD3 inh,HepG2 tox,S2 tox,D3 antag
O=C1NC[C@@H](CCCCN2C[C@H](Cc3ccc(O)cc3)N(CC3CCCCC3)C(=O)C2=O)N(Cc2ccccc2)C1=O,-15,-2%,/,/,i,-75*
COc1ccc(C2C3C=CCCC3(C)C(=O)N2Cc2ccccc2)cc1Cl (stereo unspecified),/,/,14µM*,-43%,/,/
O=[N+]([O-])c1ccc(NC(c2ccccc2)c2ccc3cccnc3c2O)cc1 (stereo unspecified),16,2.8µM*,-7%,-1%,i,3
Cc1ccccc1CN1CCN(CC2CC2)CC1CCO (stereo unspecified),-6,/,13%,-1%,i,-82*
COc1ccccc1N1CCN(S(=O)(=O)c2ccccc2)CC1,0,13%,-2%,2%,i,-4
O=C(Cn1c(=O)nc(-c2ccccc2)c2ccccc21)NCc1ccc(F)cc1,7,/,17%,7%,/,/
CC(C)(C)c1ccc(NC(=O)COC(=O)c2ccccc2OCC(=O)Nc2ccc(Br)cc2)cc1,/,/,12%,7%,/,/
Cc1cccn2c(=O)c3cc(C#N)c(=O)n(-c4nnc(SCc5ccc(Cl)cc5)s4)c3nc12,2,/,/,-9%,/,/
Cc1ccc(C(=O)N(CCCN)[C@@H](c2nc3cc(Cl)ccc3c(=O)n2Cc2ccccc2)C(C)C)cc1,/,-48%,/,/,/,/
Cc1ccccc1CS(=O)(=O)CCC(=O)NCCCN1CCN(c2ccccc2F)CC1,3,-12%,17%,1%,i,-60*
Cc1cccc(-c2nc(C)c(CCNC(=O)c3cccs3)s2)c1,4,7%,-2%,-20%,?,/
CS(=O)(=O)c1ccc(C(=O)OCC(=O)Nc2ccc(OC(F)(F)F)cc2)cc1[N+](=O)[O-],/,/,?,-105%,/,/
COCCCn1c(SCc2ccccc2)nc2cc(OC)c(OC)cc2c1=N,31*,3%,-1%,-34%,i,34
O=C(Nc1nc2ccc(F)cc2s1)c1nc(S(=O)(=O)Cc2ccccc2F)ncc1Cl,-28,25µM*,6.3µM*,7.1µM*,11µM*,/
CCCc1cc(-c2n[nH]c(C)c2-c2ccc(C(=O)OCC)o2)c(O)cc1O,35*,?,14µM*,-50%,?,-27
O=C(Nc1ccc(F)cc1)N1CCN(CCc2ccccc2)CC1,-5,-1%,0%,-7%,i,3
CO[C@H]1[C@H](NC(=O)c2ccsc2)c2ccccc2C12CCN(Cc1cnn(C)c1C)CC2,/,/,/,/,i,/
COc1ccccc1Nc1c2c(nc3ccc(NC(=O)c4ccccc4F)cc13)CCCC2,-19,/,?,-44%,/,/
COc1cc(C(=O)NCC(c2cccs2)N2CCc3ccccc32)cc(OC)c1OC (stereo unspecified),6,-22%,?,-14%,i,2
Clc1ccc(/C=C/c2ccc3ccccc3n2)cc1Cl,/,/,?,-21%,/,/
COc1cc(CNCc2cc3cc(C)ccc3nc2-c2ccc(F)cc2)cc(OC)c1OC,/,/,/,/,i,/
O=C(O)Cn1cc(/C=N/Nc2ccc([N+](=O)[O-])cn2)c2ccccc21,-33,2%,1%,-17%,?,0
O=c1[nH]cnc2sc3c(c12)CCN(Cc1ccccc1)C3,74*,13%,13%,11%,i,43
Cn1ccc(C(=O)NCC2CCC3(CCN(Cc4cc(F)cc(F)c4)CC3)O2)n1 (stereo unspecified),/,/,/,/,i,/
O=C(Cc1c(Sc2ccccc2)c2ccccc2n1Cc1ccccc1)NCCO,-24,?,?,-29%,?,-73*
SMILES,DRD3 agonist,ATXN2 expr inh,TGFb SMAD3 inh,HepG2 tox,S2 tox,D3 antag
CCn1c(=O)c2cc(C(=O)NCCc3cc(OC)ccc3OC)sc2c2ccccc21,7,5%,-1%,20%,i,/
CO[C@H]1C=CO[C@@]2(C)Oc3c(C)c(O)c4c(O)c(c5c(c4c3C2=O)=NC2(CCN(CC(C)C)CC2)N=5)NC(=O)/C(C)=C\C=C/[C@H](C)[C@H](O)[C@@H](C)[C@@H](O)[C@@H](C)[C@H](OC(C)=O)[C@@H]1C,8,/,/,/,/,/
C=C1CC[C@H](O)CC1=C/C=C1\CCC[C@]2(C)[C@@H]([C@H](C)CC[C@@H](O)C(C)(C)O)CC[C@@H]12,6,/,/,/,/,/
CCc1nnc(NC(=O)c2nc(S(=O)(=O)Cc3cccc(C)c3)ncc2Cl)s1,-24,?,11µM*,22µM*,?,-70*
COc1ccc(CNc2nc3nc(C)cc(C)n3n2)cc1OC,5,10%,6%,-21%,i,-56*
O=C(Nc1ccc2c(c1)CCCN2C(=O)c1cccs1)c1ccccc1Cl,1,-45%,0%,-53%,?,/
Cc1ccc2nc(Cl)c3cc(C(=O)NCCCN(C)Cc4ccccc4)sc3c2c1,-21,/,?,13µM*,/,/
C/C=C(/C)C(=O)O[C@@H]1c2c(ccc3ccc(=O)oc23)OC(C)(C)[C@@H]1OC(=O)/C(C)=C\C,47*,?,?,-31%,?,3
COc1ccc2c(CNCCc3cccs3)c(C(=O)O)n(Cc3ccc(F)cc3Cl)c2c1,-45,/,?,18µM*,/,/
CO/N=C(\C(=O)N[C@@H]1C(=O)N2C(C(=O)OCOC(=O)C(C)(C)C)=C(/C=C\c3scnc3C)CS[C@H]12)c1csc(N)n1,-11,/,/,/,?,/
N#C/C(=C(/O)c1ccc(-c2cccc([N+](=O)[O-])c2)o1)c1nc2ccccc2s1,-7,23%,13µM*,-72%,i,2
COc1ccccc1C1CN(Cc2cnn(C)c2)Cc2ccccc2O1 (stereo unspecified),/,/,/,/,i,/
Clc1cccc(CN2CCN(Cc3ccco3)CC2)c1,-41,-6%,-3%,-38%,i,-66*
CCCN1CCc2c(sc(NC(=S)NC(=O)c3ccccc3)c2C#N)C1,38*,-13%,-14%,4%,?,-4
CC(C)c1nnc(NC(=O)c2nc(S(=O)(=O)Cc3ccc(F)cc3)ncc2Cl)s1,-22,-7%,?,-71%,?,-61*
Cc1ccc(CN2C(=O)C(C)Nc3ncnc(N4CCN(c5ccccn5)CC4)c32)cc1 (stereo unspecified),-54,?,-1%,-12%,?,-132*
O=C(CCNC(=O)Cn1ccc2ccccc2c1=O)NCCN1CCc2ccccc2C1,-16,4%,-4%,-26%,i,-52*
CC(C)N=c1scc(-c2cccs2)n1/N=C/c1ccc(O)c(O)c1O,64*,?,3%,-31%,?,49
